{"source": "the supplement of paper PMC8728848", "binders": {"B1": {"name": "his-Lectin-24A (Drosophila melanogaster) (protein)", "chain": "MFRLSVLVLNLLLVSHEFSAGTAKIEIQPLPALCNGYCFPTLKPVMEYVAIHQDKWNTCTEILANEARKDQIQLNIQLDALKADVSNIKASQLSKDEKLDRMEREQFAMHESLETINRYLTVKLDRTKLQLEAIKNTMDYMKAQMDGYFSAINGVQCLQPGFEKIGDRYFYIEEDVELNWLDAQAKCRRMGGHLASIKTKQEFDAIVEKLDDSKSYFLGVNENTKTGDFVSAASGKSCLYHEWGPGEPHHNNDQERCVSILRKLMHVGNCTYEKRFICQYGI"}}, "assay_in_all_cases": "glycan array binding signal (z-score within array); higher = stronger binding", "details_in_all_cases": "glycan notation: IUPAC condensed, linker removed", "key": {"[1]": {"target": "Gal(b1-4)GlcNAc(b1-6)[Gal(b1-4)GlcNAc(b1-3)]GalNAc", "method_in_brief": "(§1)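 The Consortium for Functional Glycomics database supplied 3228 glycan arrays, of which those lacking an available protein sequence were dropped. The binding signal, a within-array Z-score, was averaged across arrays of the same protein sequence and across linkers. Negative scores can be read as non-binding.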"}, "[2]": {"target": "Gal3S(b1-4)[Fuc(a1-3)]GlcNAc6S", "method_in_brief": "as §1"}, "GalNAc3S(b1-4)GlcNAc3S": {"target": "GalNAc3S(b1-4)GlcNAc3S", "method_in_brief": "as §1"}, "GalNAc4S6S(b1-4)GlcNAc": {"target": "GalNAc4S6S(b1-4)GlcNAc", "method_in_brief": "as §1"}, "Glc(a1-4)Glc": {"target": "Glc(a1-4)Glc", "method_in_brief": "as §1"}, "GlcA(b1-3)Gal": {"target": "GlcA(b1-3)Gal", "method_in_brief": "as §1"}, "[3]": {"target": "GlcNAc(a1-4)Gal(b1-4)GlcNAc(b1-3)Gal(b1-4)Glc", "method_in_brief": "as §1"}, "[4]": {"target": "GlcNAc(b1-2)[GlcNAc(b1-4)]Man(a1-3)[GlcNAc(b1-4)][GlcNAc(b1-2)[GlcNAc(b1-6)]Man(a1-6)]Man(b1-4)GlcNAc(b1-4)[Fuc(a1-6)]GlcNAc", "method_in_brief": "as §1"}, "[5]": {"target": "GlcNAc(b1-2)[GlcNAc(b1-6)]Man(a1-6)[GlcNAc(b1-2)Man(a1-3)]Man(b1-4)GlcNAc(b1-4)[Fuc(a1-6)]GlcNAc", "method_in_brief": "as §1"}, "[6]": {"target": "GlcNAc(b1-3)Gal(b1-4)GlcNAc(b1-3)Gal(b1-4)GlcNAc(b1-3)Gal(b1-4)GlcNAc(b1-3)Gal(b1-4)GlcNAc(b1-2)Man(a1-3)[GlcNAc(b1-3)Gal(b1-4)GlcNAc(b1-3)Gal(b1-4)GlcNAc(b1-3)Gal(b1-4)GlcNAc(b1-3)Gal(b1-4)GlcNAc(b1-2)Man(a1-6)]Man(b1-4)GlcNAc(b1-4)GlcNAc", "method_in_brief": "as §1"}, "[7]": {"target": "GlcNAc(b1-6)Gal(b1-4)GlcNAc", "method_in_brief": "as §1"}, "Kdn(a2-3)Gal(b1-3)GalNAc": {"target": "Kdn(a2-3)Gal(b1-3)GalNAc", "method_in_brief": "as §1"}, "MurNAc(b1-4)GlcNAc": {"target": "MurNAc(b1-4)GlcNAc", "method_in_brief": "as §1"}, "[8]": {"target": "Neu5Ac(a2-3)Gal(b1-3)[GlcNAc(b1-6)]GalNAc", "method_in_brief": "as §1"}, "[9]": {"target": "Neu5Ac(a2-3)Gal(b1-4)GlcNAc(b1-2)[Neu5Ac(a2-3)Gal(b1-4)GlcNAc(b1-4)]Man(a1-3)[GlcNAc(b1-4)][Neu5Ac(a2-3)Gal(b1-4)GlcNAc(b1-2)[Neu5Ac(a2-3)Gal(b1-4)GlcNAc(b1-6)]Man(a1-6)]Man(b1-4)GlcNAc(b1-4)GlcNAc", "method_in_brief": "as §1"}, "[10]": {"target": "Neu5Ac(a2-3)Gal(b1-4)GlcNAc(b1-2)[Neu5Ac(a2-3)Gal(b1-4)GlcNAc(b1-6)]Man(a1-6)[Neu5Ac(a2-3)Gal(b1-4)GlcNAc(b1-2)Man(a1-3)][GlcNAc(b1-4)]Man(b1-4)GlcNAc(b1-4)GlcNAc", "method_in_brief": "as §1"}, "[11]": {"target": "Neu5Ac(a2-6)Gal(b1-4)GlcNAc(b1-2)Man", "method_in_brief": "as §1"}, "[12]": {"target": "Neu5Ac(a2-6)Gal(b1-4)GlcNAc(b1-2)Man(a1-3)[GlcNAc(b1-4)][Neu5Ac(a2-6)Gal(b1-4)GlcNAc(b1-2)Man(a1-6)]Man(b1-4)GlcNAc(b1-4)GlcNAc", "method_in_brief": "as §1"}, "[13]": {"target": "Neu5Ac(a2-6)Gal(b1-4)GlcNAc(b1-2)Man(a1-3)[Man(a1-6)]Man(b1-4)GlcNAc(b1-4)GlcNAc", "method_in_brief": "as §1"}, "[14]": {"target": "Neu5Ac(a2-6)Gal(b1-4)GlcNAc(b1-2)Man(a1-3)[Neu5Ac(a2-6)Gal(b1-4)GlcNAc(b1-2)Man(a1-6)]Man(b1-4)GlcNAc(b1-4)GlcNAc", "method_in_brief": "as §1"}, "[15]": {"target": "Neu5Ac(a2-6)Gal(b1-4)GlcNAc(b1-2)Man(a1-6)Man(b1-4)GlcNAc(b1-4)GlcNAc", "method_in_brief": "as §1"}, "[16]": {"target": "Neu5Ac(a2-6)Gal(b1-4)GlcNAc(b1-2)Man(a1-6)[Man(a1-3)]Man(b1-4)GlcNAc(b1-4)GlcNAc", "method_in_brief": "as §1"}, "[17]": {"target": "Neu5Ac(a2-6)Gal(b1-4)GlcNAc(b1-3)Gal(b1-4)GlcNAc(b1-3)[Neu5Ac(a2-6)Gal(b1-4)GlcNAc(b1-3)Gal(b1-4)GlcNAc(b1-6)]GalNAc", "method_in_brief": "as §1"}, "[18]": {"target": "Neu5Ac(a2-8)Neu5Ac(a2-3)Gal(b1-3)GalNAc(b1-4)[Neu5Ac(a2-3)]Gal(b1-4)Glc", "method_in_brief": "as §1"}}, "note": "Only a selection was taken, and the strongest signals are over-represented in it overall.", "data": [{"binder": "B1", "values": [{"measurement": "glycan array binding signal (z-score)", "setting": "[1]", "result": 0.403}, {"measurement": "glycan array binding signal (z-score)", "setting": "[2]", "result": 0.382}, {"measurement": "glycan array binding signal (z-score)", "setting": "GalNAc3S(b1-4)GlcNAc3S", "result": 3.3}, {"measurement": "glycan array binding signal (z-score)", "setting": "GalNAc4S6S(b1-4)GlcNAc", "result": 6.71}, {"measurement": "glycan array binding signal (z-score)", "setting": "Glc(a1-4)Glc", "result": -0.592}, {"measurement": "glycan array binding signal (z-score)", "setting": "GlcA(b1-3)Gal", "result": 0.317}, {"measurement": "glycan array binding signal (z-score)", "setting": "[3]", "result": 2.7}, {"measurement": "glycan array binding signal (z-score)", "setting": "[4]", "result": 2.05}, {"measurement": "glycan array binding signal (z-score)", "setting": "[5]", "result": 1.69}, {"measurement": "glycan array binding signal (z-score)", "setting": "[6]", "result": 0.615}, {"measurement": "glycan array binding signal (z-score)", "setting": "[7]", "result": 0.608}, {"measurement": "glycan array binding signal (z-score)", "setting": "Kdn(a2-3)Gal(b1-3)GalNAc", "result": 0.552}, {"measurement": "glycan array binding signal (z-score)", "setting": "MurNAc(b1-4)GlcNAc", "result": -0.281}, {"measurement": "glycan array binding signal (z-score)", "setting": "[8]", "result": -0.036}, {"measurement": "glycan array binding signal (z-score)", "setting": "[9]", "result": 2.26}, {"measurement": "glycan array binding signal (z-score)", "setting": "[10]", "result": -0.362}, {"measurement": "glycan array binding signal (z-score)", "setting": "[11]", "result": -0.44}, {"measurement": "glycan array binding signal (z-score)", "setting": "[12]", "result": -1.2}, {"measurement": "glycan array binding signal (z-score)", "setting": "[13]", "result": -0.737}, {"measurement": "glycan array binding signal (z-score)", "setting": "[14]", "result": 0.078}, {"measurement": "glycan array binding signal (z-score)", "setting": "[15]", "result": 1.27}, {"measurement": "glycan array binding signal (z-score)", "setting": "[16]", "result": 1.07}, {"measurement": "glycan array binding signal (z-score)", "setting": "[17]", "result": 0.118}, {"measurement": "glycan array binding signal (z-score)", "setting": "[18]", "result": 2.87}]}]}
